Our source for the PBM binding z-score values is the supplement of paper PMC6555819.

Assay in all cases: PBM binding z-score (relative to random genomic background probes); higher = stronger binding; sequences stand for … in GC…GCGATTGACAGCGTAGAATGAAGG
The subject of assay [1] is PPARg:RXRa DBDmut IVT, anti-RXR (DBD mutation: RXRa K156A/R161A, NR concentration 270 nM, RXRa partner concentration 90 nM). In short, it runs like this: (§1)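 Probes were double-stranded and carried 34-nt variable regions with direct-repeat seeds, single-nucleotide variants, half-site ablations and random human genomic background sequences, printed on custom Agilent 4×180K protein-binding microarrays. Arrays were incubated 1 h with ligand-free nuclear receptor dimers in PBS pH 7.4, 2% milk, 0.02% Triton X-100, 1 mM DTT, 0.2 mg/mL BSA and 0.4 mg/ml salmon testes DNA. Antibodies against each partner (one per run) detected binding, and scanned fluorescence was regression-normalized. Binding z-scores use the random background probes as reference.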

In assay [2] the test system is PPARg:RXRa IVT, anti-PPARg (NR concentration 270 nM, RXRa partner concentration 90 nM). A digest of the protocol:
as §1

The test system of assay [3] is PPARg DBDmut:RXRa IVT, anti-PPARg (DBD mutation: PPARg1 K132A/R137A, NR concentration 270 nM, RXRa partner concentration 90 nM). A digest of the protocol:
as §1

Assay [4] relates to PPARg DBDmut IVT, anti-PPARg (DBD mutation: PPARg1 K132A/R137A, NR concentration 270 nM). A digest of the protocol:
as §1

Assay [5] deals with PPARg homodimer (NR concentration 180 nM). In short, it runs like this:
as §1

The subject of assay [6] is PXR:RXRa (NR concentration 270 nM, RXRa partner concentration 90 nM). In short, it runs like this:
as §1

In assay [7] the test system is PXR homodimer (NR concentration 270 nM). A digest of the protocol:
as §1

Assay [8] deals with RARa:RXR (NR concentration 270 nM, RXRa partner concentration 90 nM). A digest of the protocol: as §1
In assay [9] the test system is RARa homodimer (NR concentration 270 nM). In short, it runs like this:
as §1

Assay [10] concerns RARb:RXRa (NR concentration 270 nM, RXRa partner concentration 90 nM). In short, it runs like this:
as §1

The subject of assay [11] is RARb homodimer (NR concentration 270 nM). In short, it runs like this:
as §1

The test system of assay [12] is RARg:RXRa (NR concentration 270 nM, RXRa partner concentration 90 nM). In short, it runs like this: as §1
Assay [13] relates to RARg homodimer (NR concentration 270 nM). In short, it runs like this:
as §1

Assay [14] has as its system RXRa DBDmut IVT, anti-RXR (DBD mutation: RXRa K156A/R161A, NR concentration 90 nM). In short, it runs like this:
as §1

In assay [15] the test system is RXRa homodimer (NR concentration 180 nM). A digest of the protocol: as §1
Assay [16] has as its system THRa:RXRa (NR concentration 90 nM, RXRa partner concentration 90 nM). In short, it runs like this: as §1
Assay [17] deals with THRa homodimer (NR concentration 90 nM). In short, it runs like this: as §1
In assay [18] the test system is VDR homodimer (NR concentration 270 nM). In short, it runs like this: as §1

As to TCTTGTAGATCAACAAGAGGTTAAGAAAGATCGA, the PBM binding z-score in assay [1] is 1.35; in assay [2], 0.865; in assay [3], 0.785; in assay [4], 0.787; in [5], -0.0436; in assay [6], 1.27. For the same sequence, the PBM binding z-score is 0.0734 in [7]; 1.63 in assay [8]; -0.225 in [9]; 0.99 in assay [10]; 0.756 in assay [11]; 1.56 in assay [12]. For the same sequence, the PBM binding z-score was 0.53 in assay [13]; -0.00375 in [14]; 1.4 in assay [15]; 1.22 in assay [16]; -0.94 in assay [17]; -0.26 in assay [18].
On to CCTTACGGGTCAAGATTATAGCACGGGTGGTACG, for which the PBM binding z-score is 1.74 in assay [1]; 2.81 in assay [2]; -0.14 in [3]; 0.0306 in assay [4]; 2.2 in assay [5]; 2.85 in [6]. The PBM binding z-score in assay [7] was -0.0377; in assay [8], 4.07; in assay [9], 1.11; in [10], 3.98; in assay [11] it was 2.79; in assay [12], 4.4. Further, the PBM binding z-score in assay [13] amounted to 4.24; in assay [14], 0.558; in [15], 5.02; in [16], 2.02; in assay [17], 0.000143; in [18], 0.658.
Regarding GCTAGTTGGTCAGTAAAAGGTCACACAACGGTCG, the PBM binding z-score was 0.826 in assay [1]; 2.77 in [2]; 0.539 in [3]; 0.321 in assay [4]; 3.81 in [5]; 5.2 in [6]. The PBM binding z-score in assay [7] was 1.19; in assay [8], 6.17; in assay [9] it was 2.05; in assay [10] it was 4.43; in assay [11] it was 5.29; in [12], 5.75. For the same sequence, the PBM binding z-score in assay [13] turned out to be 5.52; in assay [14] it was 0.797; in [15] it was 5.56; in assay [16], 3.76; in [17], 1.74; in [18], 1.75.
On to GCGACTGGGGCATCAGCAGGTTACCGTAACTTAA, for which the PBM binding z-score in assay [1] is 3.92; in assay [2], 3.16; in assay [3] it was -0.711; in assay [4], -1.13; in assay [5], 0.0663; in [6], -0.0573. The PBM binding z-score was -0.613 in assay [7]; 0.398 in [8]; -0.334 in [9]; 0.841 in assay [10]; 1.14 in [11]; 0.702 in assay [12]. The PBM binding z-score is 0.193 in assay [13]; -0.433 in assay [14]; 0.309 in assay [15]; 1.03 in [16]; -0.152 in assay [17]; -0.576 in assay [18].
As to CGTCAAAGTTCAAGGTAACGAAACAGAAAGCAGC, the PBM binding z-score was 0.745 in [1]; 2.29 in assay [2]; 0.604 in [3]; 0.231 in assay [4]; 3.5 in [5]; 3.94 in assay [6]. Also, the PBM binding z-score came out at 2.79 in assay [7]; 3.53 in [8]; 1.57 in assay [9]; 5.11 in [10]; 3.67 in assay [11]; 5.6 in [12]. The PBM binding z-score came to 6.29 in [13]; 4.46 in [14]; 5.13 in assay [15]; 2.9 in [16]; 0.933 in assay [17]; 2.99 in assay [18].
As to ATCTATAGGTAAAAGTTCAGTGAATCCCGAGGAT, the PBM binding z-score in [1] stood at 1.4; in [2], 3.05; in assay [3] it was 1.78; in assay [4], 1.92; in assay [5], 1.04; in assay [6] it was 2.17. The PBM binding z-score was 1.35 in assay [7]; 1.84 in [8]; 1.06 in assay [9]; 2.29 in [10]; 2.32 in [11]; 1.92 in [12]. Further, the PBM binding z-score in assay [13] was 2.03; in [14], 0.768; in assay [15], 1.99; in assay [16], 0.789; in [17], -0.138; in assay [18] it was 1.46.
For CCTGCTAGGTCAGTGGTCAGCTAAAGCAGCTCGC, the PBM binding z-score in assay [1] is 3.16; in [2], 2.76; in assay [3], -1.08; in [4] it was -1.65; in assay [5], 0.944; in assay [6], -0.0429. The PBM binding z-score in assay [7] is -0.667; in [8], 0.509; in assay [9], -0.82; in assay [10], 3.42; in assay [11] it was 2.63; in [12] it was 2.56. For the same sequence, the PBM binding z-score in [13] is 3.82; in assay [14] it was 0.821; in [15] it was 0.693; in assay [16], 1.51; in [17], 0.454; in assay [18], -0.319.
Turning to TCGCCTAGGTCATTCAGGGGCCAGTATAGAAAGC, the PBM binding z-score in [1] is 2.54; in [2], 2.19; in [3], -0.243; in assay [4] it was -0.908; in [5], 1.82; in assay [6], 2.3. Also, the PBM binding z-score was -0.0121 in assay [7]; 3.36 in assay [8]; -0.254 in [9]; 3.96 in [10]; 3.67 in [11]; 6.06 in assay [12]. The PBM binding z-score in assay [13] was determined as 4.29; in [14], 2.42; in assay [15] it was 2.95; in assay [16], 3.52; in assay [17], 1; in assay [18], 1.4.
